Only a sample is shown.
aSyn 5UTR act: Activators via SNCA 5'UTR binding, MLPCN; actives 7.1% (n = 300,000); activity score, % (tested at 7.5 µM), hits read low; alpha-synuclein 5'UTR reporter, activators screen; in the data active = activity score below about -60%
Of the large screens only hits and unclear results are named; the others gave an inactive call.

CC/C(=N/NC(=O)c1ccccc1)c1ccc(OCCN2CCOCC2)cc1	aSyn 5UTR act -103.2
COc1ccc(Nc2c(-c3ccco3)nc3ccc(C)cn23)cc1	aSyn 5UTR act -89
N=C(N)c1ccc(OCCCCCOc2ccc(C(=N)N)cc2)cc1	none
Cc1ccc(NC(=O)c2ccc(OC(=O)c3ccco3)cc2)cc1	aSyn 5UTR act -122
Cc1nc(N)sc1-c1csc(Nc2cccc(O)c2)n1	aSyn 5UTR act -79
O=C(Nc1nnc(-c2ccccc2F)s1)c1cccnc1	aSyn 5UTR act -116
Fc1ccc(-c2csc(N3CCSCC3)n2)cc1	aSyn 5UTR act -63
Cc1cccc(-n2cnc3cc(C(=O)N4CCCCC4)ccc32)c1	aSyn 5UTR act -74.0
Clc1ccccc1-c1nnc2sc(-c3ccc4c(c3)OCO4)nn12	aSyn 5UTR act -91
O=[N+]([O-])c1ccccc1/C=N\N1CCN(c2ccccc2)CC1	aSyn 5UTR act -200.6
Cc1ccc(C(=O)CC(=O)c2ccc(C(C)(C)C)cc2)cc1	aSyn 5UTR act -112.8
O=C(N/N=C/c1cc(Br)cs1)c1c[nH]c2ccccc12	aSyn 5UTR act -68
COc1ccc2nc(NC3=NCCC3)sc2c1	aSyn 5UTR act -179.0
COc1cn(-c2ccccc2)nc1C(=O)Nc1ccccc1	aSyn 5UTR act -66
Cc1nnc(SC(=O)N2c3ccccc3Sc3ccccc32)s1	aSyn 5UTR act -66
C=CCn1cccc(C(=O)Nc2ccc(OCC)cc2)c1=O	aSyn 5UTR act -155
O=C(NCCOc1ccccc1)c1ccccc1Cl	aSyn 5UTR act -74.9
COC(=O)C1CCN(C(=O)/C=C/c2ccccc2)CC1	aSyn 5UTR act -135
Cc1ccc(C(=O)Nc2ncc(Cc3ccc(F)cc3)s2)o1	aSyn 5UTR act -107
CC(=O)Nc1nc2ccc(-c3nc4ccccc4o3)cc2s1	aSyn 5UTR act -108
CC1CCCN(CCS(=O)(=O)c2ccccc2)C1 (stereo unspecified)	aSyn 5UTR act -150.5
Cc1cc2nc(N3CCN(C(=O)c4ccco4)CC3)sc2cc1C	aSyn 5UTR act -129
CCSc1ccc(/C(N)=N/OC(=O)c2cccs2)cn1	aSyn 5UTR act -120
O=C(OCc1nc2ccccc2s1)C1CCN(C2=NS(=O)(=O)c3ccccc32)CC1	aSyn 5UTR act -98
COc1ccc(/C(C)=N/Nc2cccc(C(=O)O)c2)cc1OC	aSyn 5UTR act -112.8
Cc1ccc(N=C2NC(=O)/C(=C/c3cccn3C)S2)cc1	aSyn 5UTR act -79.7
O=C(Nc1cc(Cl)cc(Cl)c1)c1cnn2cccnc12	aSyn 5UTR act -97
Cc1ccc(NC(=S)Nc2nc(CC(=O)Nc3ccccc3)cs2)cc1	aSyn 5UTR act -118.8
O=C(Nc1ccc(CN2CCCCC2)cc1)c1c(F)c(F)c(F)c(F)c1F	aSyn 5UTR act -63
Cc1cc(NCCCn2ccnc2)n2nc(C)c(-c3ccc(Cl)cc3)c2n1	none
COc1ccc(O)c(/C=N/NC(=S)Nc2cccc(S(=O)(=O)N(C)C)c2)c1	none
C/C(=C\C(=O)c1ccc(Cl)cc1)Nc1ccc(Br)cc1	aSyn 5UTR act -131.0
O=C(CSc1ccc(Cl)cc1)Nc1ccc(-c2nc3ccccc3[nH]2)cc1	aSyn 5UTR act -94.1
CN(Cc1c(F)cccc1Cl)C(=O)CNC(=O)c1sc2ccccc2c1Cl	aSyn 5UTR act -66.4
S=C(NCc1ccccn1)Nc1ccc(Cl)cc1Cl	aSyn 5UTR act -130
O=C(N/N=C/c1cccc(OCc2ccccc2)c1)c1cccs1	aSyn 5UTR act -72
N#Cc1c(NC(=O)c2ccc([N+](=O)[O-])o2)sc2c1CCC2	aSyn 5UTR act -106.7
CCN1CCN(Cc2ccc(NC(=O)c3ccc(C)c(NC(=O)N4CCNC4=O)c3)cc2C(F)(F)F)CC1	none
CNC(=O)/C(C#N)=C/c1ccc(-c2ccc(OC)cc2[N+](=O)[O-])o1	aSyn 5UTR act -76.1
Cc1ccccc1NC(=O)C(=O)Nc1ccccc1C	aSyn 5UTR act -143
O=C(NCCc1ccccc1)c1cccs1	aSyn 5UTR act -94
COc1cccc(CN(C)C(=O)c2ccc(COc3ccc(Cl)cc3)cc2)c1OC	aSyn 5UTR act -101.2
CC(C(=O)N1CCCCC1)n1sc2ccccc2c1=O (stereo unspecified)	aSyn 5UTR act -133.7
Cc1ccc(CNc2nc3ccccc3s2)s1	none
N#CCN1CCN(CC(=O)Nc2ccc(OCc3ccccc3)cc2)CC1	aSyn 5UTR act -62
O=C(NCCc1ccccc1)c1nccc2ccccc12	aSyn 5UTR act -111.1
COc1ccc(OC)c(C2C3=C(COC3=O)Nc3cc4c(cc32)OCO4)c1 (stereo unspecified)	none
Cc1cc(Cl)c2oc(C(=O)N3CCN(c4ccncc4)CC3)c(C)c2c1	none
Cc1ccc(NC(=S)N/N=C/c2ccc([N+](=O)[O-])s2)cc1	aSyn 5UTR act -73.9
CN(Cc1ccccc1)C(=O)c1ccc([N+](=O)[O-])o1	aSyn 5UTR act -84.4
O=C(CSc1nc2ccccc2s1)N/N=C/c1ccccc1C(=O)O	aSyn 5UTR act -90.3
COC(=O)c1c(-c2cccnc2)csc1NC(=O)c1cc(C)on1	aSyn 5UTR act -231.2

Bioassay records: PubChem, Broad Institute
